# Measured values published in article PMC7862700, “An all-to-all approach to the identification of sequence-specific readers for epigenetic DNA modifications on cytosine”.
# Columns and labels:
# Experiment in all cases: DAPPL (digital affinity profiling via proximity ligation, sequencing); 10 mM Tris-HCl pH 7.5, 50 mM NaCl, 1 mM DTT, 4% glycerol, room temperature, 30 min; GST-TFs on glutathione beads, 16-mer random dsDNA library, 0.1% formaldehyde crosslink after washing; high values mean tight binding
# FLI1 = target: T1, FLI1 (Homo sapiens, UniProt Q01543 1-452); details: protein: recombinant; tags: N-terminal GST; dsDNA, one strand shown
# T1 sequence: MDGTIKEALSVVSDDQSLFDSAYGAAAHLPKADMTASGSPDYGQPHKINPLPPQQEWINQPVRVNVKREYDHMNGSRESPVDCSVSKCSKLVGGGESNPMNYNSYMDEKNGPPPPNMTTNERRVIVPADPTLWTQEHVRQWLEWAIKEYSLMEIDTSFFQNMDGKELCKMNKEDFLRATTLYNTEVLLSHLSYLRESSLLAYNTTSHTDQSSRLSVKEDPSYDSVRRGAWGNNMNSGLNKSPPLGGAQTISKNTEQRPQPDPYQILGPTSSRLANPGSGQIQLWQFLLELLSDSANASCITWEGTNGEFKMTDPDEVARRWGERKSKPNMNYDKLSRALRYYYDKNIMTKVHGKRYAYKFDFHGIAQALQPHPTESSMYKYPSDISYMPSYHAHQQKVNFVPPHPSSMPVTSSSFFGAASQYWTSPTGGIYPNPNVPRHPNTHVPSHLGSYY
# Outline: (§1)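 Pools of DNA-barcoded human transcription factors, expressed in yeast as GST fusions on glutathione beads and combined with a tag-only sample, were incubated with 200 nmole of a 16-mer random double-stranded DNA library. Incubation took 30 min at room temperature in Tris/NaCl/DTT/glycerol buffer and was followed by washing, 0.1% formaldehyde crosslinking, proximity ligation (BsaI/T4 ligase, 1 h, 37 °C), PCR amplification and sequencing on an Illumina NextSeq500. Binding signal is the ratio of a hexamer's read frequency for a factor to its frequency for the tag-only sample.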
# ELK1 = target: T2, ELK1 (Homo sapiens, UniProt P19419 1-428); details: protein: recombinant; tags: N-terminal GST; dsDNA, one strand shown
# T2 sequence: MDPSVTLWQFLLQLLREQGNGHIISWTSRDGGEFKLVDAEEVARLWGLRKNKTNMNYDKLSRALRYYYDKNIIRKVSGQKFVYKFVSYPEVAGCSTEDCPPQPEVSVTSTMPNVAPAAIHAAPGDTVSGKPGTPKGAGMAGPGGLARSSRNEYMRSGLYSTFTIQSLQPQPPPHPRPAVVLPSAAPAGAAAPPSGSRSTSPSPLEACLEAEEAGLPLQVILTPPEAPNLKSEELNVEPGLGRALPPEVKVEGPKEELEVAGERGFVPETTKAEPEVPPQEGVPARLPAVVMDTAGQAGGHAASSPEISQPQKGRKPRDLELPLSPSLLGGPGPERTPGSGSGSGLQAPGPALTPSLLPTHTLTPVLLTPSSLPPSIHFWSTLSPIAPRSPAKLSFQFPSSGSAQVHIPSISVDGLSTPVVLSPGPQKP
# Outline: as §1
# GABPA = target: T3, GABPA (Homo sapiens, UniProt Q06546 1-454); details: protein: recombinant; tags: N-terminal GST; dsDNA, one strand shown
# T3 sequence: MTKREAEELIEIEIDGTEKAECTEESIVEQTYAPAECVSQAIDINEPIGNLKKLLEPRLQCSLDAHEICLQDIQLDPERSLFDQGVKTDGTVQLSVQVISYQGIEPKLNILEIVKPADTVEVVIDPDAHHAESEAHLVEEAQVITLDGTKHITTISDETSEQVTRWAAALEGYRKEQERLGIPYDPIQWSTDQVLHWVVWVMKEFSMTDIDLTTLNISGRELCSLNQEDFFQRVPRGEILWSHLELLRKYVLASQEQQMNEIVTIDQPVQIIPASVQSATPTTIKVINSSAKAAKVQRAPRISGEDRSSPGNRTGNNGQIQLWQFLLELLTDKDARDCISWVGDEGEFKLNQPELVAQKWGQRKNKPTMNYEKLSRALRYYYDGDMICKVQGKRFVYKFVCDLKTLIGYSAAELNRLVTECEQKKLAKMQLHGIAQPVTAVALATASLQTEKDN
# Outline: as §1
# ERG = target: T4, ERG (Homo sapiens, UniProt P11308 1-479); details: protein: recombinant; tags: N-terminal GST; dsDNA, one strand shown
# T4 sequence: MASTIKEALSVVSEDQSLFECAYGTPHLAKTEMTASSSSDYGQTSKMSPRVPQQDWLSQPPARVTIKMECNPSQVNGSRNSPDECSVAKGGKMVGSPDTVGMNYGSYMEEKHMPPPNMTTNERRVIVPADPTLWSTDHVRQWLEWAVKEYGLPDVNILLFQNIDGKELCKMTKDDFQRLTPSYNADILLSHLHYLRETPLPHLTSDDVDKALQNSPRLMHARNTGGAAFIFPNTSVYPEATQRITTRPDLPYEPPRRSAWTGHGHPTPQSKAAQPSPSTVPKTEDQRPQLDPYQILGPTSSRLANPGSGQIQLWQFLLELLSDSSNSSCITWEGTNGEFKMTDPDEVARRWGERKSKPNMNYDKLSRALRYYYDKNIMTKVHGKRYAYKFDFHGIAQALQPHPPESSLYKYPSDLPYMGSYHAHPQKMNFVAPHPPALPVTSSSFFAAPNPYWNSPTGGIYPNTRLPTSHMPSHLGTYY
# Outline: as §1
# ELF1 = ELF1 (Homo sapiens, UniProt P32519 1-619); details: protein: recombinant; tags: N-terminal GST; dsDNA, one strand shown
# Outline: as §1
# EHF = target: T5, EHF (Homo sapiens, UniProt Q9NZC4 1-300); details: protein: recombinant; tags: N-terminal GST; dsDNA, one strand shown
# T5 sequence: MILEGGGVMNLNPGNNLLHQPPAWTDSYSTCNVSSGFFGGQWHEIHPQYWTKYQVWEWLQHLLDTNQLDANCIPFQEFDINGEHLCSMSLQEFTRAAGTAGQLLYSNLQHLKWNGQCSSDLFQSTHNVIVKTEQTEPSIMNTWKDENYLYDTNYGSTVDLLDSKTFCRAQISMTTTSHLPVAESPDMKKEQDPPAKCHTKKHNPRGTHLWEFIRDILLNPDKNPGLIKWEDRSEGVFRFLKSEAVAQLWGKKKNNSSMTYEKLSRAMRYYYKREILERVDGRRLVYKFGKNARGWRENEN
# Outline: as §1
# SPI1 = SPI1 (Homo sapiens, UniProt P17947 1-270); details: protein: recombinant; tags: N-terminal GST; dsDNA, one strand shown
# Outline: as §1
# SPIB = SPIB (Homo sapiens, UniProt Q01892 1-262); details: protein: recombinant; tags: N-terminal GST; dsDNA, one strand shown
# Outline: as §1
# ELK3 = target: T6, ELK3 (Homo sapiens, UniProt P41970 1-407); details: protein: recombinant; tags: N-terminal GST; dsDNA, one strand shown
# T6 sequence: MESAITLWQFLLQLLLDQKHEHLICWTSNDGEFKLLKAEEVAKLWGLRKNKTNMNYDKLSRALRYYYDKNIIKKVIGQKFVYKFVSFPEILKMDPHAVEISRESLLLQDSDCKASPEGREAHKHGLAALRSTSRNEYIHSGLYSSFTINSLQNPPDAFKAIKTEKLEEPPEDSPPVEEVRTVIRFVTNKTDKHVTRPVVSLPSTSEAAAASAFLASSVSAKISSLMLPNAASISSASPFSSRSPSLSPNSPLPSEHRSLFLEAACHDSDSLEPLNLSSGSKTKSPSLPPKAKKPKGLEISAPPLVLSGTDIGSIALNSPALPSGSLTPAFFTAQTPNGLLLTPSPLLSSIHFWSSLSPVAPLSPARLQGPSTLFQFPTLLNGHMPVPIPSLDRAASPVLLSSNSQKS
# Outline: as §1
# FEV = target: T7, FEV (Homo sapiens, UniProt Q99581 1-238); details: protein: recombinant; tags: N-terminal GST; dsDNA, one strand shown
# T7 sequence: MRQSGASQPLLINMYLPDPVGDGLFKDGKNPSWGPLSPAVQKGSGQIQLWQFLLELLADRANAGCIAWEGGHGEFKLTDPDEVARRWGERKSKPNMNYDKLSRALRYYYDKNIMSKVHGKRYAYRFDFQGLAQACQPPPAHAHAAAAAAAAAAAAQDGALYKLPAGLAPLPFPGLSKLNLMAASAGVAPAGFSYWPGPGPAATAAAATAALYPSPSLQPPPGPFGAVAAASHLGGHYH
# Outline: as §1
# ETV5 = ETV5 (Homo sapiens, UniProt P41161 1-510); details: protein: recombinant; tags: N-terminal GST; dsDNA, one strand shown
# Outline: as §1
# HSF1 = HSF1 (Homo sapiens, UniProt Q00613 1-529); details: protein: recombinant; tags: N-terminal GST; chain copies: 3; dsDNA, one strand shown
# Outline: as §1
# SPIC = target: T8, SPIC (Homo sapiens, UniProt Q8N5J4 1-248); details: protein: recombinant; tags: N-terminal GST; dsDNA, one strand shown
# T8 sequence: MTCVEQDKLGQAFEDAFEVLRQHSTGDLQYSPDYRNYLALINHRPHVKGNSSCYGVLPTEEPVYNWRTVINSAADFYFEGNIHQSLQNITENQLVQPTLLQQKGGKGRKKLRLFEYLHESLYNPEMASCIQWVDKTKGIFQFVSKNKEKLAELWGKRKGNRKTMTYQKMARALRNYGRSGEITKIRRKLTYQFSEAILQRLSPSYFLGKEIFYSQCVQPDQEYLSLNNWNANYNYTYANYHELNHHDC
# Outline: as §1
# ELF4 = ELF4 (Homo sapiens, UniProt Q99607 1-663); details: protein: recombinant; tags: N-terminal GST; dsDNA, one strand shown
# Outline: as §1
# ELK4 = target: T9, ELK4 (Homo sapiens, UniProt P28324-2 1-405); details: protein: recombinant; tags: N-terminal GST; dsDNA, one strand shown
# T9 sequence: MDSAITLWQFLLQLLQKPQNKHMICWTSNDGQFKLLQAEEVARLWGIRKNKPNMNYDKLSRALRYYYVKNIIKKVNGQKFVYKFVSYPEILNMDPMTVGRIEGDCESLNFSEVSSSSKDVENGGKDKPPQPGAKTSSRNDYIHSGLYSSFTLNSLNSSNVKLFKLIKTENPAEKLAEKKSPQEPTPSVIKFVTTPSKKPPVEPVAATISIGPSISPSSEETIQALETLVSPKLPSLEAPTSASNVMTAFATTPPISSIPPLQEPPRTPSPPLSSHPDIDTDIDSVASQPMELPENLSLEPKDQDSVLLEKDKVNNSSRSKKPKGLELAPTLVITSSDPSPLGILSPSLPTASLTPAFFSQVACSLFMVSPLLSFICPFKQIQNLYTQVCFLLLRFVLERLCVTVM
# Outline: as §1
# ETV2 = target: T10, ETV2 (Homo sapiens, UniProt O00321 1-342); details: protein: recombinant; tags: N-terminal GST; dsDNA, one strand shown
# T10 sequence: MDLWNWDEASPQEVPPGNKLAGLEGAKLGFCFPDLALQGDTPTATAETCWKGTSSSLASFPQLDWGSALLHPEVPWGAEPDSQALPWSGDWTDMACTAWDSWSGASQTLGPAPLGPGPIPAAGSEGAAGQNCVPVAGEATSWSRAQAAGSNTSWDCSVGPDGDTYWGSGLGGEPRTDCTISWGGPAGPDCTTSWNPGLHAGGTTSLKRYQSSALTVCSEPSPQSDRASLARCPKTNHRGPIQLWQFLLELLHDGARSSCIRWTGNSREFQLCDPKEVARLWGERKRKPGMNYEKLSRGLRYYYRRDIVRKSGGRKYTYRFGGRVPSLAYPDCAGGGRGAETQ
# Outline: as §1
# ELF3 = target: T11, ELF3 (Homo sapiens, UniProt P78545 1-371); details: protein: recombinant; tags: N-terminal GST; dsDNA, one strand shown
# T11 sequence: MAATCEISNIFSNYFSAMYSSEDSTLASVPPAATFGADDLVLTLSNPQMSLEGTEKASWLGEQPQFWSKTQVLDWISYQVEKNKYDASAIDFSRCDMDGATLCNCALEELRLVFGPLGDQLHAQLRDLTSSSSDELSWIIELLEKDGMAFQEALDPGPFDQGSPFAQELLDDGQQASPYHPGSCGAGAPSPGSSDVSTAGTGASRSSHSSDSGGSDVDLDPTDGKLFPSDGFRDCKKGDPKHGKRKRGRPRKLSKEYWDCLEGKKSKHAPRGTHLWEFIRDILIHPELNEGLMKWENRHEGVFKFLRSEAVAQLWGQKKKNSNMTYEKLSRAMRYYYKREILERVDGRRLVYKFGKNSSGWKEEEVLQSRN
# Outline: as §1
# CRX = CRX (Homo sapiens, UniProt O43186 1-299); details: protein: recombinant; tags: N-terminal GST; dsDNA, one strand shown
# Outline: as §1
# ETV1 = ETV1 (Homo sapiens, UniProt P50549 1-477); details: protein: recombinant; tags: N-terminal GST; dsDNA, one strand shown
# Outline: as §1
# SPIB, sequence (Q01892 whole entry): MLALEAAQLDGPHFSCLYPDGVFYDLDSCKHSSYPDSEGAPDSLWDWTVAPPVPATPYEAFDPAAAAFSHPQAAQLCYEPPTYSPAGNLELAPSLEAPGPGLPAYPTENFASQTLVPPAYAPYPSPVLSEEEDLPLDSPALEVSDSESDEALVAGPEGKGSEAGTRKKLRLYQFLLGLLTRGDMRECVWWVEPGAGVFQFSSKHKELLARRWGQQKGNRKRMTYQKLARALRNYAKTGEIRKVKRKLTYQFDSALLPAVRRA
# ETV5, sequence (P41161 whole entry): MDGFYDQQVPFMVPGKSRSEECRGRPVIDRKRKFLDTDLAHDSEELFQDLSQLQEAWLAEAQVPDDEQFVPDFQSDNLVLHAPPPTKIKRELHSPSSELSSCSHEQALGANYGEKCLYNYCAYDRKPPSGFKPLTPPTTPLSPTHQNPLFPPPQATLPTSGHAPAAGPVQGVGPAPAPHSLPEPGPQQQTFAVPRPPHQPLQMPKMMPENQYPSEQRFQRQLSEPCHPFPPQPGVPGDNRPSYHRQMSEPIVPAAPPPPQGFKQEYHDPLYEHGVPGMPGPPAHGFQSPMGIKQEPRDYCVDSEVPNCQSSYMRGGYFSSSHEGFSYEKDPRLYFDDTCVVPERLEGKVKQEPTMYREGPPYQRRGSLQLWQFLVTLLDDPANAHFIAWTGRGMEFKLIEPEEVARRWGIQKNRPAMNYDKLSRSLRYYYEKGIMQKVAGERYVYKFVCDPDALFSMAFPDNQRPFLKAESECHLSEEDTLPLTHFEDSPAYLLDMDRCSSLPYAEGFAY
# ELF4, sequence (Q99607 whole entry): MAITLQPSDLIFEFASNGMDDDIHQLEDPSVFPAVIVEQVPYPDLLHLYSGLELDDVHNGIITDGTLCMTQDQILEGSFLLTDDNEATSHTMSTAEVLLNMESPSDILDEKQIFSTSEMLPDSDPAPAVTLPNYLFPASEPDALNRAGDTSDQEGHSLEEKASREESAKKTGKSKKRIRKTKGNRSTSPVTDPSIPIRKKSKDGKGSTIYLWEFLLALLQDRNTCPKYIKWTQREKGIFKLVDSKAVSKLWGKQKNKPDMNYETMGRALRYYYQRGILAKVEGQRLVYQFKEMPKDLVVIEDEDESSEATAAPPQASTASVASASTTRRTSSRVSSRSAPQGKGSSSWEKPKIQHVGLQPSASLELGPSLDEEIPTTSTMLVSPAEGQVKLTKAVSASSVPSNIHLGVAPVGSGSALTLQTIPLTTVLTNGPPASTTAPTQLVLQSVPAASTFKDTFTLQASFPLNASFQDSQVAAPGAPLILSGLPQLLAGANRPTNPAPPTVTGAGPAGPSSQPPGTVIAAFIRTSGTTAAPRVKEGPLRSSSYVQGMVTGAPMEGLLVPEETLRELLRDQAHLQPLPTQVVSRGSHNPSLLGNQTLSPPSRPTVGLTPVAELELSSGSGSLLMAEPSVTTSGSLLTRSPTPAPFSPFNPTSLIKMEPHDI
# HSF1, sequence (Q00613 whole entry): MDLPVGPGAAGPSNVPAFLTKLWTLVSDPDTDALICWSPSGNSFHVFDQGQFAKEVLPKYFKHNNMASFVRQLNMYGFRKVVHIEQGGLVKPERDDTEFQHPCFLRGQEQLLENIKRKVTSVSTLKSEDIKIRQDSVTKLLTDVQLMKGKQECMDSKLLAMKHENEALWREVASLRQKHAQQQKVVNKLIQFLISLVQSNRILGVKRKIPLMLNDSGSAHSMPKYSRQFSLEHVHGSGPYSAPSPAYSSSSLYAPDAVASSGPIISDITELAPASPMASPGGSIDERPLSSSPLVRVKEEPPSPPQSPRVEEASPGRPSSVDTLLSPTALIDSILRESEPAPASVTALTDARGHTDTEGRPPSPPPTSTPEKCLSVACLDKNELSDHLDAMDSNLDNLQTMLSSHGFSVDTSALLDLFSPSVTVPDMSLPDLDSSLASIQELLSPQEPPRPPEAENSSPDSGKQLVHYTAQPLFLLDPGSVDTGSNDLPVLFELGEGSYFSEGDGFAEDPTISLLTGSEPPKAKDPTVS
# ETV1, sequence (P50549 whole entry): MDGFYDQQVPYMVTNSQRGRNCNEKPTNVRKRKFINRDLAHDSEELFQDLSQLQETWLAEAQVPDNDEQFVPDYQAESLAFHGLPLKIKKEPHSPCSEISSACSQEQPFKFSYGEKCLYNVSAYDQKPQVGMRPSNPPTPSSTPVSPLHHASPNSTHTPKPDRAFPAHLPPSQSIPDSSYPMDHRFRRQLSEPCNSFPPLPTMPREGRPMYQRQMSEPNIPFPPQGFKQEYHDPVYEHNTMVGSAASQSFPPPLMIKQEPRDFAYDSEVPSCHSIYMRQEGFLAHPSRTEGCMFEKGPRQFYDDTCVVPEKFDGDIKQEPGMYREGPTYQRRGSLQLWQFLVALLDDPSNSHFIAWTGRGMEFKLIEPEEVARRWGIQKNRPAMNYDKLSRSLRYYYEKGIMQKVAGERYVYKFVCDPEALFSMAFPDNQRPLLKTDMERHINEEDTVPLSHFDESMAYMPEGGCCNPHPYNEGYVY
# CRX, sequence (O43186 whole entry): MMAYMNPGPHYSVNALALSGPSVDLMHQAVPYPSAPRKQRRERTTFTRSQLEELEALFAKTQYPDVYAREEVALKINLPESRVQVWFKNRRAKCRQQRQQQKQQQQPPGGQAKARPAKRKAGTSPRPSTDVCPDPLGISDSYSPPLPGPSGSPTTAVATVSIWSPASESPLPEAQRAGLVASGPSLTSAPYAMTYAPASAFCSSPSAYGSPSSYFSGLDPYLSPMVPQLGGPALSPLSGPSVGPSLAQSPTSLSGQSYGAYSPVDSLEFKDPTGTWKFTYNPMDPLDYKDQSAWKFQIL
# ELF1, sequence (P32519 whole entry): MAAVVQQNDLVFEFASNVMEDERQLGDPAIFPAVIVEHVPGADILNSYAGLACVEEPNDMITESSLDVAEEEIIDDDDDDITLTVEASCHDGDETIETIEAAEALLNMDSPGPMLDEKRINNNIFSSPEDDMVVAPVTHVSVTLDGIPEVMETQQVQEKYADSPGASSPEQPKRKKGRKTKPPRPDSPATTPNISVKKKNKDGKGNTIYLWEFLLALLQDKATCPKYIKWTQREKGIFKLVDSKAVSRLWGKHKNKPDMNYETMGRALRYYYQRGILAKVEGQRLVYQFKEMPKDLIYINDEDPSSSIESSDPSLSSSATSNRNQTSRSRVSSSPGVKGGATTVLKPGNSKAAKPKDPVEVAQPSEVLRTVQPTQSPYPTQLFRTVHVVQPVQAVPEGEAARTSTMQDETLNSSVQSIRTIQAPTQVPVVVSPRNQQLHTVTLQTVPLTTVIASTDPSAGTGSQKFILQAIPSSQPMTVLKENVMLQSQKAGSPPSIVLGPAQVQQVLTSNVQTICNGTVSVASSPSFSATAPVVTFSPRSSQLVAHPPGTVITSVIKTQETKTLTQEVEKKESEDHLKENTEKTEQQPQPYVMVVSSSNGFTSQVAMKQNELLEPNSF
sequence,measurement,setting,value
TCGCTC,binding signal,FLI1,"1.25 fold enrichment (6-mer frequency, TF over GST control)"
same,binding signal,ELK1,"1.27 fold enrichment (6-mer frequency, TF over GST control)"
same,binding signal,GABPA,"1.35 fold enrichment (6-mer frequency, TF over GST control)"
same,binding signal,ERG,"1.26 fold enrichment (6-mer frequency, TF over GST control)"
same,binding signal,ELF1,"1.29 fold enrichment (6-mer frequency, TF over GST control)"
same,binding signal,EHF,"1.19 fold enrichment (6-mer frequency, TF over GST control)"
same,binding signal,SPI1,"1.29 fold enrichment (6-mer frequency, TF over GST control)"
same,binding signal,SPIB,"1.27 fold enrichment (6-mer frequency, TF over GST control)"
same,binding signal,ELK3,"1.37 fold enrichment (6-mer frequency, TF over GST control)"
same,binding signal,FEV,"1.23 fold enrichment (6-mer frequency, TF over GST control)"
same,binding signal,ETV5,"1.24 fold enrichment (6-mer frequency, TF over GST control)"
same,binding signal,HSF1,"1.25 fold enrichment (6-mer frequency, TF over GST control)"
same,binding signal,SPIC,"1.24 fold enrichment (6-mer frequency, TF over GST control)"
same,binding signal,ELF4,"1.31 fold enrichment (6-mer frequency, TF over GST control)"
same,binding signal,ELK4,"1.29 fold enrichment (6-mer frequency, TF over GST control)"
same,binding signal,ETV2,"1.22 fold enrichment (6-mer frequency, TF over GST control)"
same,binding signal,ELF3,"1.4 fold enrichment (6-mer frequency, TF over GST control)"
same,binding signal,CRX,"1.12 fold enrichment (6-mer frequency, TF over GST control)"
same,binding signal,ETV1,"1.38 fold enrichment (6-mer frequency, TF over GST control)"
